Reference: PubChem BioAssay
Calls of active or inactive are those of the source.

Assays:
[1] = system: Plasmodium falciparum Sir2 (PF13_0152, Sir2A); assay: pfSir2 binders on small-molecule microarrays, primary screen, biochemical, small-molecule microarray, 635 nm fluorescence (AID 1098); conditions: small-molecule microarray binding, fluorescence 635 nm; higher = more signal;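 further: score merges spot fluorescence intensity with its signal-to-noise ratio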
[2] = small-molecule microarray binders of probe aDKK1, primary screen, biochemical, biotinylated probe, 635/667 nm fluorescence (AID 1099); conditions: higher = more signal;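 further: score merges 667nm spot fluorescence with signal to noise across triplicate slides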
[3] = small-molecule microarray binders of probe aCHRDL2, primary screen, biochemical, biotinylated probe, 635/667 nm fluorescence (AID 1100); conditions: higher = more signal
[4] = splicing luciferase reporter signal modulators, primary screen, spliceosome inhibition project, cell-based, HEK293, splice +/- reporter (AID 1101); conditions: luminescence, 24 h, higher = more signal, called active from +8 up or from −8 down;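 further: HEK293 cells carrying a splicing-competent luciferase reporter gene; test concentration not given here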
[5] = biological target: Fibroblast growth factor 10 (Homo sapiens) (UniProt O15520); assay: FGF10 binders on small-molecule microarrays, primary screen, biochemical, small-molecule microarray, 635 nm fluorescence (AID 1102); conditions: FGF10 binding, fluorescence 635 nm, higher = more signal
Sequence of Fibroblast growth factor 10 (Homo sapiens) (O15520 whole entry, looked up): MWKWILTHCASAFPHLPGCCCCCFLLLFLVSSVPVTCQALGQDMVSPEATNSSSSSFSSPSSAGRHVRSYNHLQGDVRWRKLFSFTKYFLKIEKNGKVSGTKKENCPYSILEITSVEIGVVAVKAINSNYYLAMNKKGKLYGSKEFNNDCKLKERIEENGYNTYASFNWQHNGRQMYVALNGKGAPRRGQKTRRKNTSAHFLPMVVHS

[6] = system: glycogen synthase kinase-3 (GSK3A per assay name; protocol says GSK3B); assay: GSK3 binders on small-molecule microarrays, primary screen, biochemical, small-molecule microarray, 635 nm fluorescence, GSK3A (AID 1103); conditions: small-molecule microarray binding, fluorescence 635 nm; higher = more signal; further: the record names both GSK3A and GSK3B
[7] = biological target: Epidermal growth factor receptor (Homo sapiens) (UniProt P00533); assay: EGFR binders on small-molecule microarrays, primary screen, biochemical, small-molecule microarray, 635 nm fluorescence (AID 1104); conditions: EGFR binding, higher = more signal;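 further: score merges 667 nm emission intensity with spot signal to noise over triplicate slides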
Sequence of Epidermal growth factor receptor (Homo sapiens) (P00533 whole entry, looked up): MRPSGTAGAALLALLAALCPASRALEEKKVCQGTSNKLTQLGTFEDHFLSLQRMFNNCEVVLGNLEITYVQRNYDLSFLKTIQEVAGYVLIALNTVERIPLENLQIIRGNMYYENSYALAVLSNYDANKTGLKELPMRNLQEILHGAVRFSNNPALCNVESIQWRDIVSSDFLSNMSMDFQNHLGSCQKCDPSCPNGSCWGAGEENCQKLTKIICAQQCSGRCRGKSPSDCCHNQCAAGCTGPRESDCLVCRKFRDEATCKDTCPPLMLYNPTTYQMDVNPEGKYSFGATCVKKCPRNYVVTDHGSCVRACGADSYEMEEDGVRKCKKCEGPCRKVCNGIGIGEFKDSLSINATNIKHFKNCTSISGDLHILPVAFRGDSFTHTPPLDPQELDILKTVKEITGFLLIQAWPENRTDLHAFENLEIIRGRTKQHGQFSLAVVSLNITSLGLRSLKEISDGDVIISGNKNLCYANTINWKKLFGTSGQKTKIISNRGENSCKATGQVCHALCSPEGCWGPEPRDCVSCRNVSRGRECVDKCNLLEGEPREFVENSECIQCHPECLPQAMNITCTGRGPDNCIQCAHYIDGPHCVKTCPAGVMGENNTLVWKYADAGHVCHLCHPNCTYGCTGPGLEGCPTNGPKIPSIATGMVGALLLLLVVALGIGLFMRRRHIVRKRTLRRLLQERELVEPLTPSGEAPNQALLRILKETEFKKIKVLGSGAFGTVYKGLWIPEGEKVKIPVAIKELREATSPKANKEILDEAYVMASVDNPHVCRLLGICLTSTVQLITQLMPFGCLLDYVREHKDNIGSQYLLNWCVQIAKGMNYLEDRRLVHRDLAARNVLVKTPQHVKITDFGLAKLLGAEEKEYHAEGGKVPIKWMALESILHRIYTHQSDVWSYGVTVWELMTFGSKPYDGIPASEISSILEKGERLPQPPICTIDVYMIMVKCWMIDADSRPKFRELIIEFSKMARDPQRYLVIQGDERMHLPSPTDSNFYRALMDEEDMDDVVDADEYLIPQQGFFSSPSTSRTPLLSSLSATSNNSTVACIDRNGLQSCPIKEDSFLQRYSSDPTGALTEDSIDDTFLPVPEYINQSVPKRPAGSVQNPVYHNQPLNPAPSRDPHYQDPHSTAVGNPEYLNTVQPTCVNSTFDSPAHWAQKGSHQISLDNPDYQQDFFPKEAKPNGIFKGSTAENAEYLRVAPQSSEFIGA

[8] = biological target: Follistatin-related protein 3 (Homo sapiens) (UniProt O95633); assay: FSTL3 binders on small-molecule microarrays, primary screen, biochemical, small-molecule microarray, 635 nm fluorescence (AID 1105); conditions: FSTL3 binding, higher = more signal;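 further: score merges emission near 667 nm and signal to noise per printed spot across three slides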
Sequence of Follistatin-related protein 3 (Homo sapiens) (O95633 whole entry, looked up): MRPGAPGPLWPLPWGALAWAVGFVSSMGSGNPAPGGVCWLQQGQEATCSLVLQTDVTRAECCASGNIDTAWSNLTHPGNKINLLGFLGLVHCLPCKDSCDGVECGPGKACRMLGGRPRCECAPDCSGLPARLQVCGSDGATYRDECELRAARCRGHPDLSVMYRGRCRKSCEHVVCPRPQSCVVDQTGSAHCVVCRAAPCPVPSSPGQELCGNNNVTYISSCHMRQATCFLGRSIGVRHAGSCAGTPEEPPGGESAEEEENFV

[9] = biological target: Dickkopf-related protein 1 (Homo sapiens) (UniProt O94907); assay: DKK1 binders on small-molecule microarrays, primary screen, biochemical, small-molecule microarray, 635 nm fluorescence scan (AID 1106); conditions: DKK1 binding, higher = more signal;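 further: score merges emission near 667 nm with signal to noise over three replicate slides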
Sequence of Dickkopf-related protein 1 (Homo sapiens) (O94907 whole entry, looked up): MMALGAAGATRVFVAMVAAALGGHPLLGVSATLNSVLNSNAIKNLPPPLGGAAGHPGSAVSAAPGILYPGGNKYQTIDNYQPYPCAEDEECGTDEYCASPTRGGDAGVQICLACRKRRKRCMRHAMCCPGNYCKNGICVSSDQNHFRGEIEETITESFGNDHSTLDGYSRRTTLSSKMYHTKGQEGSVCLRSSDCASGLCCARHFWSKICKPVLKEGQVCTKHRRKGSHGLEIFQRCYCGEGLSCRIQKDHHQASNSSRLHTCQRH

[10] = system: Inhibin beta A chain (activin A); assay: INHBA (activin A) binders on microarrays, primary screen, biochemical, small-molecule microarray, 635 nm fluorescence scan (AID 1107); conditions: small-molecule microarray binding, higher = more signal;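 further: mouse activin A protein probed at 4.33 µg/mL on printed slides; score merges bound-protein fluorescence near 667 nm with spot signal-to-noise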
[11] = system: Human papillomavirus type 1a protein E7 (residues 44-93); assay: HPV1a E7 fragment binders on microarrays, primary screen, biochemical, small-molecule microarray, residues 44-93, 635 nm fluorescence (AID 1108); conditions: small-molecule microarray binding, fluorescence 635 nm; higher = more signal;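 further: E7 fragment applied at 1 µg/mL in TBST for 1 h at 4 C; score combines spot fluorescence with its signal to noise ratio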
[12] = modulators of HCV replicon luciferase signal, primary screen, HCV replication inhibitor project, Huh7 cells, luciferase reporter (AID 1109); conditions: 48 h, higher = more signal;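 further: huh7 hepatoma cells harbouring a luciferase neomycin HCV replicon reporter; luciferase luminescence as measure of HCV replicon replication; test concentration not given here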
[13] = biological target: Left-right determination factor 2 (Homo sapiens) (UniProt O00292); assay: LEFTY2 binders on small-molecule microarrays, primary screen, biochemical, small-molecule microarray, 635 nm fluorescence scan (AID 1110); conditions: LEFTY2 binding, higher = more signal
Sequence of Left-right determination factor 2 (Homo sapiens) (O00292 whole entry, looked up): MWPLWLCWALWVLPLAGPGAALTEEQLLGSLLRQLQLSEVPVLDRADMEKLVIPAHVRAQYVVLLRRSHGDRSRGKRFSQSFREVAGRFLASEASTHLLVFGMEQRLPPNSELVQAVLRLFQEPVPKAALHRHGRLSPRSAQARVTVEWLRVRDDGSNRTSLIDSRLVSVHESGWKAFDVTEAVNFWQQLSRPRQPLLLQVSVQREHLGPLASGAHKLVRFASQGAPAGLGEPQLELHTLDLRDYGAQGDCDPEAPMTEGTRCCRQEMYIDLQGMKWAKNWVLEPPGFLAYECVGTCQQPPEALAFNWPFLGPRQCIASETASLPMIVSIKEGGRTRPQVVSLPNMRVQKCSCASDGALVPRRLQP

[14] = biological target: Calmodulin-1 (Homo sapiens) (UniProt P0DP23); assay: CALM1 binders on microarrays, EGTA buffer, profiling panel, biochemical, small-molecule microarray, Cy5-labelled CALM1 (AID 1111); conditions: Cy5-CALM1 binding fluorescence, higher = more signal;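 further: labelled calmodulin applied in Tris saline Tween buffer holding calcium plus EGTA and DTT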
[15] = biological target: Calmodulin-1 (Homo sapiens) (UniProt P0DP23); assay: calcium-bound CALM1 binders on microarrays, profiling panel, artefact control for SMM control-protein annotation, biochemical, small-molecule microarray, Cy5-labelled CALM1, plus calcium (AID 1112); conditions: Cy5-CALM1 binding fluorescence, higher = more signal;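 further: score merges spot fluorescence with signal to noise from triplicate slides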
[16] = small-molecule microarray binders of probe aWnt5a, primary screen, biochemical, biotinylated probe, 635/667 nm fluorescence (AID 1113); conditions: higher = more signal;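 further: score merges 667 nm fluorescence intensity with signal-to-noise per printed feature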
[17] = small-molecule microarray binders of probe aShh, primary screen, biochemical, biotinylated probe, 635/667 nm fluorescence (AID 1114); conditions: higher = more signal;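 further: probe is biotin-labelled aShh protein from a stem cell growth factor screen; measures binding of labelled protein to compounds printed on the slide; score merges feature fluorescence at 667 nm with signal-to-noise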
[18] = small-molecule microarray binders of probe aNog, primary screen, biochemical, biotinylated probe, 635/667 nm fluorescence (AID 1115); conditions: higher = more signal;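 further: probe is biotinylated aNog protein used at 0.15 µg/mL for 1 h at 4 C; z-score combines 667 nm fluorescence of each spot with its signal to noise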
[19] = biological target: Torsin-1A-interacting protein 1 (Homo sapiens) (UniProt Q5JTV8); assay: LAP1 binders from COS7 cell lysate, primary screen, small-molecule microarray, 635/667 nm fluorescence (AID 1116); conditions: COS7-hLAP1 lysate binding, 635 nm fluorescence, higher = more signal
Sequence of Torsin-1A-interacting protein 1 (Homo sapiens) (Q5JTV8 whole entry, looked up): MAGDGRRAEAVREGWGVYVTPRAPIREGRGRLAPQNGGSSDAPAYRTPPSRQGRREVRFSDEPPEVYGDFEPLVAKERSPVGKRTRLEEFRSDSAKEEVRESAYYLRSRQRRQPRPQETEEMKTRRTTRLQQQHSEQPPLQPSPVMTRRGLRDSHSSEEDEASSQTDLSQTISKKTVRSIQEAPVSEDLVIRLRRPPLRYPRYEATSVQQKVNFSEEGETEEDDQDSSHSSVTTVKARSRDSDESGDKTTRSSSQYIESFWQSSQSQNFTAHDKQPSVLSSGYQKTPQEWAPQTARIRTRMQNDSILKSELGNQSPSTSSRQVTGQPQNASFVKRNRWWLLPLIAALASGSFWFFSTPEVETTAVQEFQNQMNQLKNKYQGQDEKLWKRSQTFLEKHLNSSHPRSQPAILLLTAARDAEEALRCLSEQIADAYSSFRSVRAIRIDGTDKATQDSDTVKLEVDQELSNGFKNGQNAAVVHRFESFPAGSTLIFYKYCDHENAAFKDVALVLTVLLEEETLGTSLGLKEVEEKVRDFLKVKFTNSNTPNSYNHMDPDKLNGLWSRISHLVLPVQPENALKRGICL

[20] = biological target: Alpha-bungarotoxin (Bungarus multicinctus) (UniProt P60615); assay: alpha-bungarotoxin binders on microarray, profiling panel, artefact control for SMM control protein annotation, biochemical, small-molecule microarray, Alexa647 label, 635/667 nm fluorescence (AID 1117); conditions: alpha-BTX-A647 binding fluorescence, higher = more signal
Sequence of Alpha-bungarotoxin (Bungarus multicinctus) (P60615 whole entry, looked up): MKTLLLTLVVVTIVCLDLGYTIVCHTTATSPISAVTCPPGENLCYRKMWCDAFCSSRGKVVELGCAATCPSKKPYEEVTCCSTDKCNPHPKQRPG

Row | Structure (SMILES) | composite z-score [1] | composite z-score [2] | composite z-score [3] | z-score [4] | composite z-score [5] | composite z-score [6] | composite z-score [7] | composite z-score [8] | composite z-score [9] | composite z-score [10] | composite z-score [11] | z-score [12] | composite z-score [13] | composite z-score [14] | composite z-score [15] | composite z-score [16] | composite z-score [17] | composite z-score [18] | composite z-score [19] | composite z-score [20]
1 | C=C(CCCC)/C(=C/C[C@H](OC(=O)c1ccncc1)c1ccccc1OCCO)c1cnc2ccccc2c1 | 0.869 | -0.037 | -0.286 | -0.292 (inactive) | 1.08 | 0.898 | 0.591 | 1.49 | 0.472 | 1.66 | 1.13 | -2.82 | 0.274 | 0.154 | -0.666 | -0.096 | -0.0977 | -0.0428 | 0.634 | 0.527
2 | C[C@H]1C2[C@H](Cc3ccccc3)NC(=O)[C@]23C(=O)N[C@H](Cc2ccccc2)C(=O)N2CCC[C@H]2C(=O)NC/C=C\C/C=C/C3[C@@H]2O[C@]12C (stereo not given in full) | 0.901 | -0.0646 | -0.19 | -0.925 (inactive) | 0.428 | -0.298 | -0.0282 | 0.801 | 0.299 | 0.946 | -0.355 | 0.255 | 0.203 | -0.404 | -0.863 | -0.0165 | -0.0146 | -0.0003 | 0.0015 | 1.18
3 | C=CCC(OC(C)=O)[C@@H]1[C@@H](N(Cc2ccc(-c3ccccc3)cc2)C(=O)c2cccc3ccccc23)c2cc(OCCCO)ccc2N1C(=O)c1ccc(-c2ccccc2)cc1 (stereo not given in full) | -0.333 | 0.4 | 0.672 | -1.05 (inactive) | 0.164 | 0.366 | -0.192 | 0.269 | -0.111 | 1.09 | 0.431 | -0.133 | -0.351 | 0.468 | 0.553 | -0.187 | -0.0793 | -0.443 | 0.951 | 0.445
4 | CC(C)NC(=O)[C@@H]1c2ccccc2C(=O)N(C2Cc3ccccc3C2)[C@H]1c1ccc(CO)cc1 | 0.959 | 0.172 | 0.749 | -0.535 (inactive) | 0.16 | 0.726 | -0.477 | 0.0389 | -0.224 | 0.175 | 1.41 | -1.31 | 0.25 | 0.344 | -0.225 | 0.0142 | -0.366 | -0.449 | 0.724 | 0.399
5 | COc1ccc([Si](C)(C)[C@H]2[C@H](CC(=O)N3Cc4ccccc4C[C@H]3CO)O[C@@]3(C(=O)N(Cc4cccc(N5CCC5=O)c4)c4ccccc43)[C@@H]2C)cc1 | 1.31 | -0.293 | -0.325 | -0.205 (inactive) | 1.05 | 0.716 | 1.19 | 1.42 | 1.26 | 0.962 | 1.37 | -3.58 | 0.903 | -0.293 | -1.02 | -0.0425 | 0.2 | 0.0308 | 0.626 | -0.0509
6 | CCOC(=O)C[C@H]1[C@H](OC(=O)c2ccc(C(=O)c3ccccc3)cc2)[C@@H](NC(=O)c2ccc3ccccc3c2)c2cc(OCCCO)ccc2N1C(=O)Cc1ccc(OC)cc1 | 1.14 | 0.282 | 0.503 | -0.175 (inactive) | 0.545 | 0.158 | -0.16 | 0.303 | -0.213 | 0.856 | 0.86 | -0.989 | -0.0254 | 1.14 | 0.187 | -0.0405 | -0.0553 | 0.177 | 0.669 | 0.729
7 | C=CCOC(=O)[C@H]1[C@@H]2C(=O)O[C@@H](c3ccccc3)[C@@H](c3ccccc3)N2[C@@H](c2ccc(OCCOC(=O)[C@H]3C[C@H]4C(=O)N[C@@H](CCCCNC(C)=O)C(=O)N4[C@H]3c3ccc(O)cc3)cc2)[C@]12C(=O)Nc1ccc(I)cc12 | 1.33 | -0.182 | -0.717 | -0.0027 (inactive) | 0.707 | 1.11 | 0.506 | 1.26 | 0.667 | 1.02 | 0.804 | -3.26 | 0.418 | 0.124 | -0.732 | -0.0236 | 0.123 | -0.238 | 0.612 | 0.963
8 | CC1CC/C=C\[C@H]2OC34C=CCN(C(C)(C)C)C(=O)[C@H]3N(C(C)CO)C(=O)[C@@H]4C2C(=O)O1 (stereo not given in full) | -1.24 | -0.366 | -0.266 | 1.11 (inactive) | -0.443 | -0.948 | -0.698 | -0.268 | -0.007 | 1.28 | -0.864 | -1.4 | -0.442 | -1.19 | -1.23 | -0.124 | -0.0011 | -0.219 | -0.23 | -0.942
9 | O=C(c1ccccc1)N1C(=O)[C@]2(COC(c3ccc(OCCCO)cc3)=N2)Cc2ccccc21 | 1.7 | 0.688 | 0.784 | 0.00817 (inactive) | 1.07 | 1.32 | 0.218 | 1.23 | 0.427 | 0.424 | 1.04 | -1.14 | 0.448 | 1.8 | 0.106 | -0.0303 | -0.321 | 1.13 | 1.84 | 2.29
